From PubChem BioAssay (NCATS) come the findings set out here.

Common to all, as to assay: Confirmatory Screen for Target Class Profiling of Small Molecule Inhibitors of Methyltransferases (AID 1745852); on activity change, negative = inhibition: on the % scale 0 is the no-effect control and ±100 the full control effect
Assay [1] addresses Catechol O-methyltransferase (Homo sapiens) (UniProt P21964). As to conditions: MTase-Glo luminescence, SAH detection, recombinant enzyme; measured here: COMT max response; stronger effect = lower value.
For assay [2], the target named is Guanidinoacetate N-methyltransferase (Homo sapiens) (UniProt Q14353). As to conditions: activity change, negative = inhibition: at 57.3 µM (top of the series) unless noted.
Assay [3] has as its target Nicotinamide N-methyltransferase (Homo sapiens) (UniProt P40261). As to conditions: MTase-Glo luminescence, SAH detection, recombinant enzyme; measured here: NNMT max response; stronger effect = lower value.
The target of assay [4] is Phenylethanolamine N-methyltransferase (Homo sapiens) (UniProt P11086). The settings on record: MTase-Glo luminescence, SAH detection, recombinant enzyme; measured here: PNMT max response; stronger effect = lower value.

Calls of active or inactive are those of the source. The call rests on the fitted dose curve.
Potency means the concentration at half of the fitted maximal effect.

Chain of Nicotinamide N-methyltransferase (Homo sapiens) (P40261 whole entry, looked up): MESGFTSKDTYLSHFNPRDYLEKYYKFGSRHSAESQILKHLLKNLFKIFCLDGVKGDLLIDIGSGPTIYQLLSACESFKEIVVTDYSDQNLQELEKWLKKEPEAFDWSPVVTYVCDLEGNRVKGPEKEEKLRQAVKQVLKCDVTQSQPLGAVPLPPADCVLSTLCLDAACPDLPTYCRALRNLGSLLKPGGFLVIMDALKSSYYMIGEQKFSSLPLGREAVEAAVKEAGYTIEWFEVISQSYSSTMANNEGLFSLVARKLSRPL
Chain of Phenylethanolamine N-methyltransferase (Homo sapiens) (P11086 whole entry, looked up): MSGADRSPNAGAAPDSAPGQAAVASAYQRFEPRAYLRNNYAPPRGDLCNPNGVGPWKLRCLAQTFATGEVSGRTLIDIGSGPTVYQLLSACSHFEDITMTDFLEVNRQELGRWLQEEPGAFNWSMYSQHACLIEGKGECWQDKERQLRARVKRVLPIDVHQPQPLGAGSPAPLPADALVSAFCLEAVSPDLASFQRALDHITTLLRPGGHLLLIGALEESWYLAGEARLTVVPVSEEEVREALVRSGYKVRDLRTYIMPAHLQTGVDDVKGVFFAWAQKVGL
Chain of Catechol O-methyltransferase (Homo sapiens) (P21964 whole entry, looked up): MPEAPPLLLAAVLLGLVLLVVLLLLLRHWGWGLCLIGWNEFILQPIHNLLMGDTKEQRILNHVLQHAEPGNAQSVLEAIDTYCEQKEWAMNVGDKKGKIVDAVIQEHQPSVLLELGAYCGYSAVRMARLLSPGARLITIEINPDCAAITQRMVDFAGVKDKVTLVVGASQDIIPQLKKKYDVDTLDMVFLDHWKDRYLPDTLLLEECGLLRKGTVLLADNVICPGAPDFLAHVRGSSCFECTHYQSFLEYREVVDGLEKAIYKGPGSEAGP

With `CC(=O)NC1CC2(CCN(Cc3ccc(O)cc3)CC2)c2ccccc21` (stereo not drawn), the activity in assay [1] was found to be 6.67%; in assay [3], 12.2%; in assay [4], 5.3%. For the same compound, the activity change, negative = inhibition in assay [2] was found to be 7.28% [at 85.7 µM].
Turning to `Cc1cnc(CCNC(=O)c2n[nH]c(=O)c3ccccc23)n1C1CCCCC1`, the activity in assay [1] was -2.57%; in assay [3], -0.405%; in assay [4], -2.34%. Besides, the activity change, negative = inhibition in assay [2] came to 5.31%.
Regarding `COC(=O)c1ccc(C)c2c1C1C=CCC1[C@@H](c1ccc(C(=O)O)cc1)N2` (stereo partly drawn), the activity in assay [1] was -11.4%; in assay [3], -8.29%; in assay [4], -3.22%. In assay [2], the activity change, negative = inhibition is -1.6%.
In the same order, the values of `Cn1ccc(Nc2cc3c(cn2)CN(CCc2ccccc2)CCN3)n1` are -0.459%, -5.86%, -38.8% and -0.578% [at 85.7 µM].
Regarding `CC(C)Cn1c(=O)c2ccccc2n2c(CCC(=O)NCCc3ccc(Cl)cc3)nnc12`, the activity is -5.92% in assay [1], -41% in assay [3] and -6.54% in assay [4]. Moreover, in assay [2], the activity change, negative = inhibition was -1.54%.
The corresponding values for `CC1(C)[C@H](Cc2cc(-c3ccccc3)on2)C[C@@H]1NCC1CC1` are 1.83%, -6.44%, -13.1% and -0.152% [at 85.7 µM].
Take `COc1ccc(CCN2C(=O)c3ccc(-c4ccco4)n3CC2(C)C(=O)NC2CCCC2)cc1OC` (stereo not drawn): the activity is -9.3% in assay [1], -65.9% in assay [3] and -5.82% in assay [4]. In addition, the activity change, negative = inhibition in assay [2] is -6.46%.
As to `CCOC(=O)C1CCCN(S(=O)(=O)c2ccc3[nH]c(=O)[nH]c3c2)C1` (stereo not drawn), the activity in assay [1] was 2.57%; in assay [3] it was -6.43%; in assay [4] it was -50.4%. Moreover, the activity change, negative = inhibition in assay [2] stood at 0%.
Turning to `COCCCN1C(=O)c2cc3c(OC)ccc(OC)c3n2CC1(C)C(=O)NC1CCCCC1` (stereo not drawn), the activity in assay [1] was -9.18%; in assay [3], -20.2%; in assay [4], -10%. Further, the activity change, negative = inhibition in assay [2] is -5.66%.
As to `CCN(CC)CCNC(=O)CCc1nnc2n(Cc3ccc(C)cc3)c(=O)c3ccccc3n12`, the activity in assay [1] is -5.02%; in assay [3], -14.5%; in assay [4] it was 0.867%. In addition, the activity change, negative = inhibition in assay [2] is -3.03%.
With `O=C(NCc1ccc2c(c1)OCO2)c1sc(=S)n2c1[nH]c(=O)c1ccccc12`, the values for the activity in assay [1], in assay [3] and in assay [4] were -46.4%, -20.7% and -48.8%, respectively. Further, the Potency in assay [2] is 27.1 µM (active).
As to `Oc1ccc(NCCN2CCCC2)cc1`, the activity is -10.9% in assay [1], -12.3% in assay [3] and -7.62% in assay [4]. In addition, in assay [2], the activity change, negative = inhibition was -14.6% [at 114 µM].
In the case of `COc1ccccc1N1CCN(S(=O)(=O)c2cccc3c2C(=O)c2ccccc2C3=O)CC1`, the results for the activity in assay [1], in assay [3] and in assay [4] were -3.23%, -1.31% and -8.85%, respectively. Further, in assay [2], the activity change, negative = inhibition was 2.86%.
Regarding `COc1ccc(OC)c2c1cc1n2CC(C)(C(=O)NC2CCCCC2)N(Cc2ccccn2)C1=O` (stereo not drawn), the figures for the activity in assay [1], in assay [3] and in assay [4] were -7.35%, -22.4% and -6.38%, respectively. Further, in assay [2], the activity change, negative = inhibition is -3.03%.
In the same order, the values of `Cc1nc2cccnc2n1CC1CCCN(S(=O)(=O)c2ccc3c(c2)OCCO3)C1` (stereo not drawn) are 2.68%, -4.66%, -0.0682% and -0.116%.
Take `O=C(NCc1ccc(Cl)cc1)c1ccc2c(=O)[nH]c3c(C(=O)NC4CCCC4)sc(=S)n3c2c1`: the activity in assay [1] is -32.6%; in assay [3] it was -79.2%; in assay [4] it was -80.2%. Further, the Potency in assay [2] was 42.9 µM (active).
As for `CCCn1c(=O)c2ccccc2n2c(=O)n(CC(=O)c3cc(C)ccc3C)nc12`, the results for the activity in assay [1], in assay [3] and in assay [4] were 1.84%, -36.8% and -0.0841%, respectively. In assay [2], the activity change, negative = inhibition is 0%.
`Cc1ccc(NS(=O)(=O)c2ccc3[nH]c(=O)[nH]c3c2)cc1F`: the activity in assay [1] is -8.47%; in assay [3], -16.3%; in assay [4], -45.9%. Further, the activity change, negative = inhibition in assay [2] is -6.18%.
In the same order, the values of `CC(C)NC(=O)c1ccccc1OCC1CCCN(Cc2cn(C)c3ccccc23)C1` (stereo not drawn) are 8.45%, 4.67%, 10.4% and 14.4%.
On to `CNC(=O)NCCc1ncc(C)n1C1CCCCCCC1`, for which the results for the activity in assay [1], in assay [3] and in assay [4] were 1.76%, -4.6% and -0.137%, respectively. The activity change, negative = inhibition in assay [2] worked out at 2.65%.
On to `O=C1c2ccccc2C(=O)c2c1cccc2S(=O)(=O)Nc1ccc(Cl)cc1`, for which the activity in assay [1] was 0.0726%; in assay [3], -1.28%; in assay [4], -37%. Also, the activity change, negative = inhibition in assay [2] is -0.67%.
For the compound `Cc1c(C(=O)O)ccc2c1N[C@@H](c1cccc(C(F)(F)F)c1)[C@H]1CC=C[C@@H]21`, the activity is -4.24% in assay [1], -5.85% in assay [3] and -7.15% in assay [4]. In addition, the activity change, negative = inhibition in assay [2] is -0.164%.
In the case of `Cc1cnc(C2CCC2)n1C1CCN(C(=O)CCC2CCCC2)CC1`, the activity was -8.04% in assay [1], -13.3% in assay [3] and -7.48% in assay [4]. Besides, the activity change, negative = inhibition in assay [2] was -7.84%.
With `CCCC1c2cccn2CCN1C(=O)Nc1ccccc1C(F)(F)F` (stereo not drawn), the results for the activity in assay [1], in assay [3] and in assay [4] were -12.1%, -18.7% and -13.3%, respectively. Moreover, the activity change, negative = inhibition in assay [2] is -8.26%.
`CN1CCN(c2ncnc3sc4c(c23)CCNC4)CC1`: the figures for the activity in assay [1], in assay [3] and in assay [4] were -1.43%, -71.2% and -15%, respectively. For the same compound, in assay [2], the activity change, negative = inhibition was 0.536%.
Consider `O=C(Nc1ccc2c(N3CCOCC3)ncnc2c1)c1cccc(Cl)c1`, for which the activity is -10.9% in assay [1], -7.95% in assay [3] and -22.8% in assay [4]. Also, the activity change, negative = inhibition in assay [2] is -4.21%.
`COc1ccc(-c2cc3c(cn2)CN(CCc2ccccc2)CCN3)cc1OC`: the activity is -0.529% in assay [1], -18.9% in assay [3] and -48.8% in assay [4]. Further, the activity change, negative = inhibition in assay [2] came to 3.81% [at 85.7 µM].
In the case of `CC(C)CCN1CC2(CCCN(C(=O)c3ccn(C)c(=O)c3)C2)CCC1=O` (stereo not drawn), the activity stood at 5.04% in assay [1], 3.97% in assay [3] and 1.77% in assay [4]. Moreover, the activity change, negative = inhibition in assay [2] is 8.37%.
Consider `CCCS(=O)(=O)N1CCCC(Cn2c(C)nc3cccnc32)C1` (stereo not drawn), for which the results for the activity in assay [1], in assay [3] and in assay [4] were 1.15%, 7.76% and 4.99%, respectively. Besides, the activity change, negative = inhibition in assay [2] came to 2.96%.
Regarding `CC1(C(=O)NC2CCCCCC2)Cn2c(cc3occc32)C(=O)N1Cc1ccc2c(c1)OCO2` (stereo not drawn), the activity in assay [1] was -5.04%; in assay [3], -18%; in assay [4], -10.8%. The Potency entry in assay [2] is “inactive”.
Take `COc1cccc(CN2CCCC3(CNc4ccccc4[S+](=O)([O-])N3)C2)c1` (stereo not drawn): the activity was -4.83% in assay [1], -12.2% in assay [3] and -3.23% in assay [4]. The activity change, negative = inhibition in assay [2] was -8.51%.
In the case of `O=C(Cn1ccc2cc(S(=O)(=O)N3CCCCC3)ccc21)NCCCN1CCCCC1`, the activity in assay [1] is -5.54%; in assay [3], -8.24%; in assay [4], -7.19%. Moreover, the activity change, negative = inhibition in assay [2] is -0.43%.
For the compound `CC(C)c1nccn1CCCNc1nc(-c2ccncc2)nc2c1cnn2C`, the activity in assay [1] was -28.8%; in assay [3], -20.9%; in assay [4], -44.2%. Further, the activity change, negative = inhibition in assay [2] is -15.2%.
In the case of `Cc1nn(C(=O)CCC(=O)N2CCC(Cc3nncn3CC3CC3)CC2)c2ccccc12`, the activity in assay [1] is 6.63%; in assay [3], -59.9%; in assay [4] it was 7.75%. In addition, the activity change, negative = inhibition in assay [2] was found to be 3.09%.
For `O=C(NCc1cccc(F)c1)c1nc2c(o1)CCN(CC1CCCC1)CC2`, the activity in assay [1] is 5.53%; in assay [3] it was 5.46%; in assay [4], -10.1%. Further, the activity change, negative = inhibition in assay [2] came to 18.3% [at 85.7 µM].
For the compound `COC(=O)C(Cc1c[nH]c2ccccc12)NC(=O)c1ccccc1Br` (stereo not drawn), the values for the activity in assay [1], in assay [3] and in assay [4] were -2.16%, -4.76% and -7.16%, respectively. Moreover, the activity change, negative = inhibition in assay [2] was found to be 0%.
The corresponding values for `COc1ccc(OC)c2c1cc1n2CC(C)(C(=O)NC2CCCCC2)N(Cc2cccnc2)C1=O` (stereo not drawn) are -8.96%, -28.2%, -10.7% and -5.74%.
